Results filed as inconclusive are left out. The source made the active and inactive calls. Calls follow the shape of the dose curve; as a rule, active = well fitted curve in the direction sought with a large enough effect; inconclusive = small, poorly fitted or top-dose-only effect, or another doubt; inactive = no such curve, though single readings can be large or run the other way.
These molecules were tested against Polyunsaturated fatty acid lipoxygenase ALOX15 (Homo sapiens) (UniProt P16050) (assay: Counterscreen qHTS for inhibitors of human arachidonate 12S-lipoxygenase (ALOX12): ALOX15 Assay). Conditions: purified ALOX15 enzyme activity; series mostly up to 110 µM.
Chain of Polyunsaturated fatty acid lipoxygenase ALOX15 (Homo sapiens) (P16050 whole entry, looked up): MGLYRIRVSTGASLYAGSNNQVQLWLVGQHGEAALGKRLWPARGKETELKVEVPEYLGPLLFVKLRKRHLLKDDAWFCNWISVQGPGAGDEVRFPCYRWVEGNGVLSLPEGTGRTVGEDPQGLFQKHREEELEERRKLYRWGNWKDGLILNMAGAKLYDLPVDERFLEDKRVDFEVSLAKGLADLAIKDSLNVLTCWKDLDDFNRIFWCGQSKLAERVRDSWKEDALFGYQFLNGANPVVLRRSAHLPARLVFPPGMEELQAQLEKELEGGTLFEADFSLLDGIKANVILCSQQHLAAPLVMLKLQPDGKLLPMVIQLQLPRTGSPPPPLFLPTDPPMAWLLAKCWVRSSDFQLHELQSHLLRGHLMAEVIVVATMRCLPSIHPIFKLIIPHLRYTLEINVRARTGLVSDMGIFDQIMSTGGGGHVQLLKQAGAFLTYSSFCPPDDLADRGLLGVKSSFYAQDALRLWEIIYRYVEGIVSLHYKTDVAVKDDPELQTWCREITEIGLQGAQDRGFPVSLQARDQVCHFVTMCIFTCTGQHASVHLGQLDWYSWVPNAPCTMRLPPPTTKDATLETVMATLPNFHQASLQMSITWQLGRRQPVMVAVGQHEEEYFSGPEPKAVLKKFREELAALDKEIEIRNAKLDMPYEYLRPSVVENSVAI
From the text: Assay Provider: Theodore R. Holman Ph.D.
University of California, Santa Cruz, California
Human lipoxygenase 12hLO is a member of the closely related lipoxygenase family of enzymes which catalyze the site-specific oxidation of arachidonic acid to various hormone precursor molecules and as such is a candidate for drug development in a variety of disease areas, such as cancer and inflammation. Inhibition of 12hLO activity was screened by utilizing arachidonic acid as a substrate. The extent of hydroperoxide product formation was measured by a secondary chromogenic reaction in which xylenol orange (XO, Sigma-Aldrich, cat. number 39,818-7) reacts with the ferric ions produced from the reaction between the hydroperoxide and ferrous ions. The Fe (III)-XO complex is characterized with red-shifted absorbance at 560 nm. A purified preparation of human 12hLO was supplied by Dr. Holman laboratory, University of California, Santa Cruz.
An assay against arachidonate 15-lipoxygenase (ALOX15) was developed to assess selective inhibition against ALOX12. Desired compounds would show potent inhibition against ALOX12 and minimal to no inhibition against ALOX15.
SEQUENCE No. (e.g., 1, 2, 3, etc.); PARAMETER (e.g., Cells, Incubation, Reagent, etc.); VALUE; DESCRIPTION
1; Enzyme; 3 uL; 40 nM ALOX15 (15hLO-1) enzyme solution dispensed in 1536-well Greiner black, clear bottom plates.
2; Compound; 23 nL; compounds and controls were added.
3; Incubate; 15 min; room temperature.
4; Substrate; 1 uL; 50 uM arachidonic acid (final concentration).
5; Incubate; 30 min; room temperature.
6; Reagent; 4 uL; Fe-XO solution was added to each well.
8; Incubation; 30 min; room temperature
9; Detector; absorbance; Read 1 at 405 nm absorbance using ViewLux (PerkinElmer) CCD imager.
10; Detector; absorbance; Read 2 at 573 nm absorbance using ViewLux (PerkinElmer) CCD imager.
NOTES (numbers refer to sequence above)
1; 40 nM ALOX15 (final concentration) in buffer solution (25 mM Hepes, 0.01% Triton X-100, pH 7.5) was dispensed in columns 1, 2, 5 - 48. Column 1 is neutral (100% activity). Buffer only was dispensed in columns 3 and 4 as no enzyme negative controls. The plates were covered with metal lids with gas-exchange holes.
2; Compounds were pin transferred via a Kalypsys Pin Tool (Wako USA) in column 5 - 48. Control compound was transferred in column 2, titration of nordihydroguaiaretic acid (NDGA, Sigma-Aldrich, N5023) with top concentration of 10 mM in DMSO then 1:2 dilution in duplicate. Dilution factor of 23 nL into 4 uL final assay volume.
3; Covered assay plates were incubated for 15 min at room temperature.
4; Substrate was added to start the reaction; 50 uM arachidonic acid (Sigma-Aldrich, St. Louis, MO) was dispensed throughout the plate.
6; Chromogenic detection reagent solution (divalent iron/xylenol orange, Fe-XO) was added to each well: 200 uM xylenol orange, 300 uM ferrous ammonium sulfate prepared freshly in 50 mM sulfuric acid.
9, 10; Two absorbance readouts were obtained at 405 nm and at 573 nm using a ViewLux high-throughput CCD plate imager (PerkinElmer). The 573 to 405 (Read 2 / Read 1) absorbance ratio was used to compute reaction progress.

| Structure (SMILES) | outcome |
| --- | --- |
| CC[C@@H](Nc1ncnc2c1CN(C1CCCNCC1)C(=O)CN2C)c1ccccc1 (stereo not given in full) | inactive |
| O=C1NCc2ccccc2CC12CCCN2Cc1ccc(O)cc1O (stereo not given) | inactive |
| O=C(c1ccc2c(c1)OCO2)N1CCCC1c1nnc2n1CCNC2 (stereo not given) | inactive |
| CN1CC(=O)N(C2CCCNCC2)Cc2c(NCc3cccc(Cl)c3)ncnc21 (stereo not given) | inactive |
| CC(CCc1ccccc1)Nc1ncnc2c1CN(C1CCNC1)C(=O)CN2C (stereo not given) | inactive |
| CC(C)NC(=O)N1CNC(=O)C12CCN(C(=O)CN)CC2 | inactive |
| Cn1nc(C2CCCN2)c2c(C(=O)NCc3cccs3)cc(C3CC3)nc21 (stereo not given) | inactive |
| Cc1cc(C)cc(-c2ccc(CN3CCCC(c4nc5ccc(F)cc5c(=O)[nH]4)C3)cc2)c1 (stereo not given) | inactive |
| COc1ccc(N(C)C2CN(C(=O)OC(C)(C)C)C2)cc1 | inactive |
| O=C1NCc2ccccc2CC12CCN(Cc1ccc(F)cc1)C2 (stereo not given) | inactive |
| C[S+](=O)([O-])N1CC2ON=C(C(=O)NCCc3ccc(Cl)cc3)C2C1 (stereo not given) | inactive |
| CNCc1ccccc1-c1ccccc1 | inactive |
| CN1CC(=O)N(C2CCNCC2)Cc2c(NC3CCCCC3O)ncnc21 (stereo not given) | inactive |
| Cc1ccc2nc(C3CCN(Cc4cccs4)CC3)[nH]c(=O)c2c1 | inactive |
| O=C(c1cc(C2CC2)nc2onc(C3CCCN3)c12)N1CCOCC1 (stereo not given) | inactive |
| O=C1NCc2ccccc2CC12CCN(Cc1ccccc1OC(F)(F)F)C2 (stereo not given) | inactive |
| CC(=O)N1CCC(c2nnc3n2CCNC3)CC1 | inactive |
| O=c1n(-c2ccc(C(F)(F)F)cc2)nc2n1CCN(Cc1ccc(C(F)(F)F)cc1)C2 | inactive |
| O=C(c1ccccc1)N1CCCC2(CC(c3cccnc3)=NO2)C1 (stereo not given) | inactive |
| Cn1cccc1CN1CCCCC12Cc1ccccc1CNC2=O (stereo not given) | inactive |

| Structure (SMILES) | outcome |
| --- | --- |
| CN1CC(=O)N(C2CCCNCC2)Cc2c1ncnc2N1CCCC(O)C1 (stereo not given) | inactive |
| O=C(c1cn2c(n1)CN([S+](=O)([O-])c1cccc(C(F)(F)F)c1)CC2)N1CCOCC1 | inactive |
| COc1ccc(NC2CN(C(=O)OC(C)(C)C)C2)cc1 | inactive |
| COc1cccc(N2C(=O)NC(=NC3CCCC3)C23CCCN([S+](=O)([O-])c2ccccc2)C3)c1 (stereo not given) | inactive |
| CC(C)CCN1CCn2c(nn(-c3ccc(Cl)cc3)c2=O)C1 | inactive |
| Cc1ccc(-c2ccc(CN)cc2)cc1Cl | inactive |
| Cc1ccc(C(=O)N2CCn3c(nnc3C3CCNCC3)C2)cc1 | inactive |
| O=[S+]([O-])(c1ccncc1)c1nnn2c1nc(NCc1ccc(F)cc1)c1ccccc12 | inactive |
| CC(CO)Nc1ncnc2c1CN(C1CCCNCC1)C(=O)CN2C (stereo not given) | inactive |
| COc1ccc(CN2CCCC23Cc2ccccc2CNC3=O)cc1OC (stereo not given) | inactive |
| NCc1cccc(-c2ccc(F)cc2F)c1 | inactive |
| CC(=O)NCCC(=O)N1Cc2ccccc2CC2(CCCCN2CC2CCNC2)C1 (stereo not given) | inactive |
| c1ccc(NCCN2CCCC2)cc1 | inactive |
| O=C1NCc2ccccc2CC12CCN(C/C=C/c1ccccc1)CC2 | inactive |
| CCC(=O)N1Cc2ccccc2CC2(CCCCN2CC2CCOCC2)C1 (stereo not given) | inactive |
| CN1CC(=O)N(C2CCCNC2)Cc2c(NC3CCCCCC3)ncnc21 (stereo not given) | inactive |
| CC(C)CNC(=O)c1cc(C2CC2)nc2onc(C3CCNCC3)c12 | inactive |
| Cc1ccc(-c2ccccc2C=O)cc1Cl | inactive |
| O=C1NCc2ccccc2CC12CCN(Cc1ccc3ccccc3c1)C2 (stereo not given) | inactive |
| CN1CC(=O)N(C2CCNCC2)Cc2c1ncnc2N1CCc2ccccc2C1 | inactive |
